Experimental data: PubChem BioAssay (EPA / NIEHS)
Active and inactive are the calls of the source. How the source made its calls: active means hit-call score of the fitted dose curve at least 0.9, where 1 is the maximum; inactive means score below 0.9.

How the values were obtained:
[1] = APR_HepG2_CellLoss_72hr: Apredica 72-hour HepG2 Assay for Cell Loss (AID 2282915); conditions: high-content imaging
Outline: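 Cell number comes from Hoechst 33342-labelled nuclei, imaged at 20x after 3.7% formaldehyde fixation. Dosing was 0.39–200 uM, ten concentrations in duplicate, 0.5% DMSO final, for 72 h. Bidirectional fit relative to DMSO baseline.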

[2] = APR_HepG2_P-H2AX_72hr: Apredica 72-hour HepG2 Assay for H2AX Phosphorylation (AID 2282916); conditions: imaging, actives raise or lower the signal;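 further: phospho-histone H2A.x immunostain intensity per cell marking DNA damage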
Outline: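 Phospho-H2A.x imaging endpoint in HepG2 after 72 hr compound exposure (0.39–200 uM, duplicate wells). Activity derived by bidirectional curve fitting with DMSO as baseline.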

[3] = APR_HepG2_MitoticArrest_72hr: Apredica 72-hour HepG2 Assay for Mitotic Arrest (AID 2282918); conditions: high-content imaging, actives raise or lower the signal
Outline: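 High-content imaging of fixed human HepG2 cells after 72 h compound exposure (0.39–200 uM, duplicates, 0.5% DMSO); mitotic arrest scored from phospho-histone H3 and nuclear Hoechst staining relative to DMSO.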

[4] = APR_HepG2_MicrotubuleCSK_72hr: Apredica 72-hour HepG2 Assay for Microtubule CSK Stabilty (AID 2282919); conditions: HepG2 microtubule cytoskeleton, high-content imaging, actives raise or lower the signal
Outline: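 High-content imaging of alpha-tubulin staining in fixed HepG2 cells after 72 hr treatment with ten concentrations from 0.39 to 200 uM (0.5% DMSO). Fitting was bidirectional against DMSO; taxol served as positive control.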

[5] = APR_HepG2_P-H2AX_24hr: Apredica 24-hour HepG2 Assay for H2AX Phosphorylation (AID 2282920); conditions: high-content imaging, actives raise or lower the signal
Outline: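 High-content imaging of phospho-histone H2A.x immunofluorescence, nuclei counterstained with Hoechst 33342, in fixed HepG2 cells. Compounds ran 0.39–200 uM in duplicate for 24 h, final DMSO 0.5%. Signal change fitted both directions against DMSO.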

[6] = APR_HepG2_StressKinase_72hr: Apredica 72-hour HepG2 Assay for Stress Kinase (AID 2282921); conditions: HepG2 stress kinase (phospho-c-Jun) imaging, actives raise or lower the signal
Outline: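 Stress kinase signal reflects nuclear phospho-c-Jun staining in fixed, permeabilized cells exposed 72 h to compound at 0.39–200 uM; DMSO-normalized, fitted for increases or decreases.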

[7] = APR_HepG2_p53Act_72hr: Apredica 72-hour HepG2 Assay for p53 Activation (AID 2282923); conditions: high-content imaging, actives raise or lower the signal;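 further: average cellular p53 protein immunofluorescence intensity in HepG2 cells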
Outline: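 Fixed-cell p53 staining (sheep primary, Cy5 secondary) measured by fluorescence imaging following 72 hr treatment at 0.39–200 uM in 0.5% DMSO; DMSO served as negative control and baseline.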

[8] = APR_HepG2_NuclearSize_72hr: Apredica 72-hour HepG2 Assay for Nuclear Size (AID 2282925); conditions: high-content imaging, actives raise or lower the signal
Outline: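 Nuclear size was read by high-content imaging of Hoechst 33342 stain after formaldehyde fixation. Compounds ran 72 h on HepG2 at 0.39 to 200 uM, with final DMSO 0.5% v/v. Curves fitted both directions relative to DMSO control.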

[9] = ATG_CRE_CIS: Attagene CIS-FACTORIAL HepG2 Assay for human cAMP Responsive Element (CRE) binding protein 3 (AID 2282926); conditions: HepG2 CRE cis-reporter, Attagene multiplexed mRNA; actives raise or lower the signal
Outline: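 Endogenous transcription factor activity read via CRE-regulated reporter transcripts in transfected HepG2 cells. After 24 h exposure, RNA was reverse-transcribed, amplified, fluorescently labelled and sized by capillary electrophoresis; gain or loss fitted against DMSO.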

[10] = target: CCAAT/enhancer-binding protein beta (Homo sapiens) (UniProt P17676); test: ATG_C_EBP_CIS: Attagene CIS-FACTORIAL HepG2 Assay for human CCAAT/Enhancer Binding Protein (C/EBP) beta (AID 2282927); conditions: HepG2 Attagene cis-factorial transcription factor reporter; actives raise or lower the signal
Outline: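 Endogenous C/EBPb-driven reporter transcripts measured in transfected human HepG2 cells at 24 h via RT-PCR and capillary electrophoresis of labelled fragments. Activity fitted in both directions relative to DMSO baseline.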

[11] = ATG_CMV_CIS: Attagene CIS-FACTORIAL HepG2 Assay for human CMV (Internal Marker) (AID 2282928); conditions: HepG2 CMV promoter reporter, transcription factor profiling; actives raise or lower the signal;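 further: endpoint acts as a background internal control marker rather than a target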
Outline: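 Reporter transcripts from transfected HepG2 cells are isolated after 24 h of chemical dosing, reverse-transcribed and amplified. Fragments labeled with 6-FAM are cut with HpaI and quantified by capillary electrophoresis; DMSO defines baseline.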

[12] = ATG_DR4_LXR_CIS: Attagene CIS-FACTORIAL HepG2 Assay for human Liver X Receptor (LXR), DR4 submotif (AID 2282929); conditions: HepG2 Attagene DR4 cis-reporter, mRNA transcription; actives raise or lower the signal
Outline: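 HepG2 cells transiently transfected with cis-promoter-driven multiplexed reporter units (DR4 element) were dosed for 24 h. Reporter mRNA was quantified by RT-PCR, fluorescent primer extension, HpaI digestion and capillary electrophoresis; bidirectional fitting versus DMSO baseline.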

[13] = target: Aryl hydrocarbon receptor (Homo sapiens) (UniProt P35869); test: ATG_Ahr_CIS: Attagene CIS-FACTORIAL HepG2 Assay for human Aryl Hydrocarbon Receptor (Ahr) (AID 2282930); conditions: HepG2 AhR cis-factorial reporter transcription; actives raise or lower the signal
Outline: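 Reporter mRNA levels, quantified by RT-PCR and fluorescent capillary electrophoresis, reflect endogenous AhR transcriptional activity in HepG2 cells carrying transfected cis-promoter reporter constructs. Readout at 24 h post-dose; gain or loss fitted against DMSO baseline.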

[14] = ATG_AP_1_CIS: Attagene CIS-FACTORIAL HepG2 Assay for human Activator Protein 1 (AP-1) (AID 2282931); conditions: HepG2 Attagene cis-factorial AP-1 reporter mRNA; actives raise or lower the signal
Outline: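 HepG2 cells transiently transfected with cis-element-driven multiplex reporter units; 24 h compound exposure. Reporter mRNA quantified by RT-PCR, FAM-labelled fragments resolved by capillary electrophoresis; bidirectional fit versus DMSO baseline.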

[15] = ATG_AP_2_CIS: Attagene CIS-FACTORIAL HepG2 Assay for human Activator Protein 2 (AP-2) (AID 2282932); conditions: HepG2 AP-2 cis-reporter, Attagene transcription factor profiling; actives raise or lower the signal
Outline: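 Transiently transfected HepG2 cells are exposed to chemical for 24 h. Reporter transcripts are then measured as fluorescence following RT-PCR and capillary separation, and gain- or loss-of-signal is fitted relative to DMSO.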

[16] = ATG_BRE_CIS: Attagene CIS-FACTORIAL HepG2 Assay for human Bone Morphogenetic Protein (BMP) Response Element (BRE) (AID 2282933); conditions: HepG2 BMP response element reporter, Attagene transcription factor profiling; actives raise or lower the signal
Outline: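 Gain- or loss-of-signal was derived by bidirectional fitting against DMSO controls. The signal came from reporter mRNA, measured by RT-PCR and capillary electrophoresis, in HepG2 cells transiently carrying multiple reporter units and dosed for 24 h.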

[17] = target: Retinoic acid receptor alpha (Homo sapiens) (UniProt P10276); test: ATG_DR5_RAR_CIS: Attagene CIS-FACTORIAL HepG2 Assay for human Retinoic Acid Receptor Alpha (RARE), DR5 submotif (AID 2282934); conditions: HepG2 Attagene cis-factorial RARE DR5 reporter, mRNA; actives raise or lower the signal
Outline: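 Reporter transcripts from a DR5-regulated unit, measured via RT-PCR plus capillary electrophoresis, reflect endogenous RAR activity in transiently transfected human HepG2 liver cells. Exposure lasted 24 h; gain or loss of signal scored against DMSO.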

[18] = APR_HepG2_StressKinase_24hr: Apredica 24-hour HepG2 Assay for Stress Kinase (AID 2282922); conditions: HepG2 stress kinase (phospho-c-Jun) imaging, actives raise or lower the signal
Outline: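 High-content imaging of phospho-c-Jun immunofluorescence in fixed, permeabilized HepG2 cells after 24 h dosing. Ten concentrations, 0.39 to 200 uM, run in duplicate at 0.5% v/v DMSO; gain or loss of signal versus DMSO.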

Measured: AC50

Chain of Retinoic acid receptor alpha (Homo sapiens) (P10276 whole entry, looked up): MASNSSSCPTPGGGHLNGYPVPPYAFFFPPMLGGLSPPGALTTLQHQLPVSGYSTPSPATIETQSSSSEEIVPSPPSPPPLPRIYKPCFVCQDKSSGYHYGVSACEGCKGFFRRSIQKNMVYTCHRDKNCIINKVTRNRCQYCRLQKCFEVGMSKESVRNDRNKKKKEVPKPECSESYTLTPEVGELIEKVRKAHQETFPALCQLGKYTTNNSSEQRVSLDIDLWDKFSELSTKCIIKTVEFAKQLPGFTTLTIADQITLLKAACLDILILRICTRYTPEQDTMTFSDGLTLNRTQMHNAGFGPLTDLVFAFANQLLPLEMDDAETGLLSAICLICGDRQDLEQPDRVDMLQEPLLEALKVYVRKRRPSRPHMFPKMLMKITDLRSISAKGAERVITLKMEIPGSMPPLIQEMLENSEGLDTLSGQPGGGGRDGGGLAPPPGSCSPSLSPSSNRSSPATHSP
Chain of CCAAT/enhancer-binding protein beta (Homo sapiens) (P17676 whole entry, looked up, the tested form may be a part): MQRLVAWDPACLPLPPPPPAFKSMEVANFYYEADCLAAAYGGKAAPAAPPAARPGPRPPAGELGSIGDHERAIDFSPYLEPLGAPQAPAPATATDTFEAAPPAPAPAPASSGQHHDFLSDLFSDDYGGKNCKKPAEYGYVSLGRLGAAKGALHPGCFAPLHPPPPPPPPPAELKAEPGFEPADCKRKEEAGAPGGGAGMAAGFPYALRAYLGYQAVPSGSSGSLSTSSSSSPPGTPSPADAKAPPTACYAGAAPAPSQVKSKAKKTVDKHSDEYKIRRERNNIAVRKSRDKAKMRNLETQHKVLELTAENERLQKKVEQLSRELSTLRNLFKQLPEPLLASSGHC
Chain of Aryl hydrocarbon receptor (Homo sapiens) (P35869 whole entry, looked up): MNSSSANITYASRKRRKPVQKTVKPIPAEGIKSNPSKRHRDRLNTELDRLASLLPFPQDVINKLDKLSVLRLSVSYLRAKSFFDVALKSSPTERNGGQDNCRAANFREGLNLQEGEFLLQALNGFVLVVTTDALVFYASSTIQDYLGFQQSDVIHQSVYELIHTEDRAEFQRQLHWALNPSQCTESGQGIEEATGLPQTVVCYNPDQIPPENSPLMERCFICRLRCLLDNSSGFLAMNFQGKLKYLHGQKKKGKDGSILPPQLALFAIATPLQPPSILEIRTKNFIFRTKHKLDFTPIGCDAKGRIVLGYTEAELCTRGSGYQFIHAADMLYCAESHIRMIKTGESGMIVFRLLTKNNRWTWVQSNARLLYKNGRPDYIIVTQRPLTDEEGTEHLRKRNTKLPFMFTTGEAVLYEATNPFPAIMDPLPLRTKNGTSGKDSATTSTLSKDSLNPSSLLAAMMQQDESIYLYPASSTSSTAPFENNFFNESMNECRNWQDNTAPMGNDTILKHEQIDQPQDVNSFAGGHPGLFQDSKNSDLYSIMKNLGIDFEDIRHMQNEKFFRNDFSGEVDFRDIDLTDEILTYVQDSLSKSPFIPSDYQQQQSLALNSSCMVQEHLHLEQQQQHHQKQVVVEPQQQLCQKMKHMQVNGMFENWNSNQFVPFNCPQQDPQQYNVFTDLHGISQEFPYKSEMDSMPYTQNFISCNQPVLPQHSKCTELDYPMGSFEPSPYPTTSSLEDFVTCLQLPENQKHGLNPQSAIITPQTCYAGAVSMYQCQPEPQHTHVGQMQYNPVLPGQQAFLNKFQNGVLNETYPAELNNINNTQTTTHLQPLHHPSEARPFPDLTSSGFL

CC(C)(C)OOC(C)(C)C
not listed: [17] | [18]
inactive: all other assays above

COCCOCCO
not listed: [7] | [10] | [11] | [18]
inactive: all other assays above

CCCCc1ccccc1
not listed: [7] | [10] | [11] | [17] | [18]
inactive: all other assays above

CCCCN(CCCC)SN(C)C(=O)Oc1cccc2c1OC(C)(C)C2
active: [1] 56.8 µM | [2] 59.9 µM | [3] 54.1 µM | [4] 97.1 µM | [5] 66.8 µM | [12] 100 µM
not listed: [7] | [10] | [17] | [18]
inactive: all other assays above

Cc1cccc(N)c1
not listed: [10] | [17]
inactive: all other assays above

CCOP(=S)(Oc1ccc([N+](=O)[O-])cc1)c1ccccc1 (centres undefined)
active: [1] 27.7 µM | [12] 28.4 µM | [14] 22.1 µM | [16] 62.6 µM
not listed: [7] | [11] | [18]
inactive: all other assays above

CCOc1ccc(C(C)(C)COCc2cccc(Oc3ccccc3)c2)cc1
active: [1] 68.3 µM | [3] 66.6 µM
not listed: [10] | [17] | [18]
inactive: all other assays above

ClC(Cl)c1ccccc1
not listed: [7] | [10]
inactive: all other assays above

OCC1CO1 (centres undefined)
not listed: [17] | [18]
inactive: all other assays above

Nc1ccc(Cl)cc1
not listed: [17] | [18]
inactive: all other assays above

CCCN(CCC)c1c([N+](=O)[O-])cc(C(C)C)cc1[N+](=O)[O-]
active: [1] 43.1 µM | [2] 52.1 µM | [3] 31.6 µM | [4] 41.2 µM | [7] 44.1 µM | [11] 56.2 µM | [12] 5.57 µM | [14] 130 µM
not listed: [18]
inactive: all other assays above

c1nc[nH]n1
not listed: [10] | [11] | [17] | [18]
inactive: all other assays above

c1ccc2c(c1)Nc1ccccc1S2
active: [1] 47 µM | [16] 41.7 µM
not listed: [10] | [11] | [13] | [18]
inactive: all other assays above

O=C(O)C(Cl)Cl
not listed: [7] | [10] | [11] | [17] | [18]
inactive: all other assays above

O=P(Oc1ccccc1)(Oc1ccccc1)Oc1ccccc1
active: [1] 63.2 µM | [2] 66.4 µM | [3] 62 µM | [4] 79.4 µM | [5] 70.9 µM | [7] 68.3 µM | [12] 13.5 µM | [14] 52.6 µM | [16] 54 µM
inactive: [6] | [8] | [9] | [10] | [13] | [15]

Nc1cc2c3c(c1)C(c1ccccc1)=N[C@@H](NC(=O)c1cccnc1)C(=O)N3CC2
active: [10] 40.6 µM | [15] 145 µM
not listed: [7] | [17] | [18]
inactive: all other assays above
